A short description of experiment [1]: qHTS assay to test for compound auto fluorescence at 535 nm (green) in HEK293 cells (AID 720680). (In general: qHTS replaces the single test concentration by a dilution series.)
Experiment [2] can be described thus: qHTS assay to test for compound auto fluorescence at 460 nm (blue) in HEK293 cell free culture (AID 720681). Summed up:
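Test compounds were pinned into cell-free culture medium (DMEM with 10% FBS) and fluorescence was read directly at Ex/Em 405/460 nm. Signals were expressed as fluorescence equivalents of triamterene, with DMSO vehicle as control.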

Experiment [3] is described as follows: qHTS assay to test for compound auto fluorescence at 535 nm (green) in HEK293 cell free culture (AID 720682). In short, it runs like this: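 Using fluorescein as calibrant, autofluorescence was quantified at 485/535 nm in cell-free DMEM containing 10% FBS after pintool addition of compound or vehicle.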
Experiment [4] is described as follows: qHTS assay to test for compound auto fluorescence at 590 nm (red) in HEK293 cell free culture (AID 720683). In short, it runs like this:
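Tox21 10K library compounds were pinned into cell-free DMEM with 10% FBS and fluorescence was read at excitation 540 nm. Activity is expressed as Rose Bengal sodium equivalency.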

Experiment [5] in a line: qHTS assay to test for compound auto fluorescence at 590 nm (red) in HepG2 cell free culture (AID 720684). Summed up: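 Red fluorescence (540 nm excitation, 590 nm emission) was measured after compound transfer into cell-free MEM supplemented with 10% FBS. Values are equivalencies against Rose Bengal sodium.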
Experiment [6] is described as follows: qHTS assay to test for compound auto fluorescence at 460 nm (blue) in HepG2 cell free culture (AID 720685). Summed up: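 Compound (23 nL) or DMSO pinned into cell-free MEM with 10% FBS; blue fluorescence read at 405/460 nm excitation/emission, expressed as auto-fluorescence equivalency to triamterene.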
Experiment [7] in a line: qHTS assay to test for compound auto fluorescence at 535 nm (green) in HepG2 cell free culture (AID 720686).
Experiment [8] concerns the target Glucocorticoid receptor (Homo sapiens) (UniProt P04150). The experiment in a line: qHTS assay to identify small molecule agonists of the glucocorticoid receptor (GR) signaling pathway (AID 720691; active means well fitted activation curve with a large enough effect in the signal ratio in the repeat runs, not every such curve was filed as active; the % refers to the signal ratio). In short, it runs like this:
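GR-bla HeLa cells carrying a GRE-driven beta-lactamase reporter, exposed to compounds for 18 h at 37 C. Reporter activation read as fluorescence after 2 h with LiveBLAzer B/G FRET substrate at room temperature.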

Experiment [9] has the same target. The experiment can be described thus: qHTS assay to identify small molecule antagonists of the glucocorticoid receptor (GR) signaling pathway (AID 720692; active means well fitted inhibition curve with a large enough effect in the signal ratio in the repeat runs, not every such curve was filed as active; the % refers to the signal ratio; further: potency means the concentration at half of the fitted maximal effect). Summed up:
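GR-bla HeLa cells carrying a GRE-driven beta-lactamase reporter received compound after 4 h plating, then dexamethasone (5 nM final). After 18 h at 37C, the FRET substrate was loaded for 2 h at room temperature and fluorescence read.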

Experiment [10] can be described thus: qHTS assay to identify small molecule antagonists of the glucocorticoid receptor (GR) signaling pathway - cell viability counter screen (AID 720693). Further: nearly all actives have a fitted effect of over 55% in size. Further: potency means the concentration at half of the fitted maximal effect.
A short description of experiment [11]: qHTS assay for identifying genotoxic compounds that show differential cytotoxicity against isogenic chicken DT40 cell lines with known DNA damage response pathways - wild type cell line (AID 743012). Further: nearly all actives have a fitted effect of over 60% in size. Further: potency means the concentration at half of the fitted maximal effect. In short, it runs like this:
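Wild-type DT40 cells (300/well) exposed to compounds for 40 hours at 37 C/5% CO2. Viability read by CellTiter-Glo luminescence after 30 min at room temperature.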

Experiment [12] in a line: qHTS assay for identifying genotoxic compounds that show differential cytotoxicity against isogenic chicken DT40 cell lines with known DNA damage response pathways - Rev3 mutant cell line (AID 743014). Further: nearly all actives have a fitted effect of over 55% in size. Further: potency means the concentration at half of the fitted maximal effect.
Experiment [13] can be described thus: qHTS assay for identifying genotoxic compounds that show differential cytotoxicity against isogenic chicken DT40 cell lines with known DNA damage response pathways - Rad54/Ku70 mutant cell line (AID 743015). Further: nearly all actives have a fitted effect of over 60% in size. Further: potency means the concentration at half of the fitted maximal effect.
Experiment [14] is described as follows: qHTS assay to identify small molecule antagonists of the androgen receptor (AR) signaling pathway - cell viability counter screen (AID 743033; further: nearly all actives have a fitted effect of over 45% in size).
Experiment [15] in a line: qHTS assay to identify small molecule antagonists of the androgen receptor (AR) signaling pathway using the MDA cell line - cell viability counter screen (AID 743041; further: nearly all actives have a fitted effect of over 45% in size). Summed up:
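MDA-kb2 AR-luc human breast carcinoma cells (MMTV-luciferase, AR/GR responsive) were treated with compounds plus R1881 agonist for 16 h at 37 °C. Viability was read as CellTiter-Fluor fluorescence in the same wells as the reporter assay.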

The target of experiment [16] is Androgen receptor (Homo sapiens) (UniProt P10275). The experiment can be described thus: qHTS assay to identify small molecule antagonists of the androgen receptor (AR) signaling pathway (AID 743035; active means well fitted inhibition curve with a large enough effect in the signal ratio in the repeat runs, not every such curve was filed as active; the % refers to the signal ratio). Summed up: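 HEK293 cells stably carrying UAS-beta-lactamase reporter, 2,000/well, given compounds plus R1881 agonist and incubated 16 h at 37C. LiveBLAzer B/G FRET substrate then added for 2 h at room temperature before fluorescence reading.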

Experiment [17] shares this target. The experiment can be described thus: qHTS assay to identify small molecule agonists of the androgen receptor (AR) signaling pathway (AID 743036; active means well fitted activation curve with a large enough effect in the signal ratio in the repeat runs, with a control signal flat, not every such curve was filed as active; the % refers to the signal ratio). Summed up: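 In this Tox21 qHTS, 2,000 HEK293 AR-bla cells per well were incubated with compounds for 16 h at 37C and 5% CO2. Fluorescence intensity was recorded 2 h after adding LiveBLAzer B/G FRET substrate at room temperature.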

Experiment [18] shares this target. The experiment in a line: qHTS assay to identify small molecule agonists of the androgen receptor (AR) signaling pathway using the MDA cell line (AID 743040; further: nearly all actives have a fitted effect of over 20% in size). Summed up:
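MDA-kb2 breast carcinoma cells stably carrying an MMTV-driven luciferase reporter (AR- and GR-responsive) were seeded and held 5 h at 37C, 0% CO2, then exposed to compounds in DMSO for 16 h. Luminescence was read 30 min after ONE-Glo addition.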

For experiment [19] the target is unchanged. The experiment in a line: qHTS assay to identify small molecule antagonists of the androgen receptor (AR) signaling pathway using the MDA cell line (AID 743042; further: nearly all actives have a fitted effect of over 55% in size). In short, it runs like this:
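MDA-kb2 cells (human breast carcinoma, stably carrying an MMTV-luciferase reporter responsive to AR and GR) were plated at 3,000 cells/well and preincubated 5 hr at 37C, then given compound plus R1881 agonist for 16 h. ONE-Glo luminescence was read.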

Several values for one entry are separate records, joined by “and”; a condition that tells them apart may be missing. Identical values can stand only once. Records with an inconclusive call do not appear. A structure can be active in one record and inactive in another. Activity calls are given as the source filed them. Unless noted, the call rests on the fitted dose curve; in most records, active means well fitted curve in the direction sought with a large enough effect in the repeat runs; inconclusive means weak or mixed curves; inactive means no such curve, though single readings can be large; an effect the other way counts as inactive or inconclusive.

Glucocorticoid receptor (Homo sapiens), sequence (P04150 whole entry, looked up): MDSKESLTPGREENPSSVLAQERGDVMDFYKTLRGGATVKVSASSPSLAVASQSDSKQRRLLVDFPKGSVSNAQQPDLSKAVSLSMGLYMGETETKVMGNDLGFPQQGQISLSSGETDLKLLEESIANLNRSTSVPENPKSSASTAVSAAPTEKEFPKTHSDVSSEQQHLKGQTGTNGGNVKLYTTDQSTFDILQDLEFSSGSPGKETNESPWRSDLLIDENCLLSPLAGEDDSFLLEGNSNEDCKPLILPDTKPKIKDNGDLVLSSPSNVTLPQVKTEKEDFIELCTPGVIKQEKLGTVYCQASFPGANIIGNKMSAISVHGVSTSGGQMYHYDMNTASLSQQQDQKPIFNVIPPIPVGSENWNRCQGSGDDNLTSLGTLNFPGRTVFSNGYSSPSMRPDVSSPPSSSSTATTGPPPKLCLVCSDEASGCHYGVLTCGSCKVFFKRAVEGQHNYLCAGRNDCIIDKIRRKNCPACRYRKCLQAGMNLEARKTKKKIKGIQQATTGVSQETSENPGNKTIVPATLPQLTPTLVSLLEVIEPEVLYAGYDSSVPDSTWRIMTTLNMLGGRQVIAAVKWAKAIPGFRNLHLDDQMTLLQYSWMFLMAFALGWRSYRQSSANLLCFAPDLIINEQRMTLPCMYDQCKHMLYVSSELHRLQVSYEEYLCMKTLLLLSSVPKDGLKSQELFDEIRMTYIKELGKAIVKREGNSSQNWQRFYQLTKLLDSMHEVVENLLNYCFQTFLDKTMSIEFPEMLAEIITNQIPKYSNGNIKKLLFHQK
Androgen receptor (Homo sapiens), sequence (P10275 whole entry, looked up): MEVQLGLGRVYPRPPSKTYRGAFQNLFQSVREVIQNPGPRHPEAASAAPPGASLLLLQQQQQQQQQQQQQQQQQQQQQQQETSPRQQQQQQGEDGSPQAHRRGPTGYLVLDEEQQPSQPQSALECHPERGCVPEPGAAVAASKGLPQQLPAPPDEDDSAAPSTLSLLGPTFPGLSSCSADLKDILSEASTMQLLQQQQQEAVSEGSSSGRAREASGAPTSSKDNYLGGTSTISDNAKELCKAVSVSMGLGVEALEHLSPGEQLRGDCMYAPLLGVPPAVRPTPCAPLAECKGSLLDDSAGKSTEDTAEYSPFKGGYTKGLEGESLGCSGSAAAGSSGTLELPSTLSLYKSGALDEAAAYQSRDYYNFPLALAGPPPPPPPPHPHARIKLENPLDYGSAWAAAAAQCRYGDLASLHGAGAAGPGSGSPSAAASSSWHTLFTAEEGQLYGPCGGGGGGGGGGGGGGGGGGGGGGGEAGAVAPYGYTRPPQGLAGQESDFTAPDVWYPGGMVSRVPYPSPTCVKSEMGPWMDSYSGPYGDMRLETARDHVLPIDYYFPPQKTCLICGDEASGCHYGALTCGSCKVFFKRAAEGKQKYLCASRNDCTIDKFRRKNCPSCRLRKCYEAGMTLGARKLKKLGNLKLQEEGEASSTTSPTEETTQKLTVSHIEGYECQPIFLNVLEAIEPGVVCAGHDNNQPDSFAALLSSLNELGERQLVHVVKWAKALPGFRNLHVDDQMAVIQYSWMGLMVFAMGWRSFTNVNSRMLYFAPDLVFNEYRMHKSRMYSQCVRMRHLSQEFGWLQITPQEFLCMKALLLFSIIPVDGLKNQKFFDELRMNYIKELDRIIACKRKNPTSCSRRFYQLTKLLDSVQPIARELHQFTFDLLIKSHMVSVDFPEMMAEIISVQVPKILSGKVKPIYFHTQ

With `O=C(O)CCCC(=O)O`, the Potency result in [1], in [2], in experiment [3], in experiment [4], in experiment [5] and in experiment [6] was “inactive” each time. Moreover, the Potency result in experiment [7], in experiment [8], in [9], in experiment [10], in experiment [11] and in experiment [12] was “inactive” each time. In addition, the Potency result in [13], in experiment [14] and in experiment [15] was “inactive” each time.

As for `C[C@]12CC[C@@H]3c4ccc(O)cc4CC[C@H]3[C@@H]1CC[C@@H]2O`, the Potency entry in experiment [1], in [2], in [3], in [4], in experiment [5] and in [6] was “inactive” throughout. Also, the Potency entry in experiment [7], in experiment [14] and in experiment [15] was “inactive” in each case. The Potency was 4.25 µM (active) and 2.18 µM (active) in [9]; 24.5 µM (active) in experiment [10]; 29.8 µM (active) and 61.1 µM (active) in experiment [11]; 23.7 µM (active) and 54.4 µM (active) and 54.5 µM (active) in experiment [12].

For the compound `FC(F)(F)C(Cl)Br` (stereo unspecified), the Potency result in experiment [1], in experiment [2], in [3], in [4], in experiment [5] and in [6] was “inactive” in each case. In addition, the Potency result in [7], in experiment [8], in experiment [9], in [10], in [11] and in experiment [12] was “inactive” each time. Further, the Potency entry in experiment [14] and in [15] was “inactive” each time.

Consider `CCCCCCOCCOCCO`, for which the Potency entry in [1], in experiment [2], in [3], in experiment [4], in experiment [5] and in [6] was “inactive” each time. Moreover, the Potency result in [7], in experiment [8], in experiment [9], in experiment [10], in experiment [11] and in experiment [12] was “inactive” throughout. For the same compound, the Potency result in experiment [14] and in experiment [15] was “inactive” in each case.

Take `OC[C@@H](O)[C@@H](O[C@@H]1O[C@H](CO)[C@H](O)[C@H](O)[C@H]1O)[C@H](O)[C@@H](O)CO`: the Potency entry in experiment [1], in experiment [2], in experiment [3], in experiment [4], in experiment [5] and in experiment [6] was “inactive” throughout. The Potency entry in experiment [7], in experiment [10], in [11], in experiment [12], in experiment [14] and in [15] was “inactive” each time.

For the compound `Cc1ccc(/C(=C\CN2CCCC2)c2ccccn2)cc1`, the Potency entry in experiment [1], in experiment [2], in experiment [3], in experiment [4], in experiment [5] and in experiment [6] was “inactive” throughout. In addition, the Potency entry in [7], in experiment [10], in experiment [14] and in experiment [15] was “inactive” throughout. The Potency was 26.6 µM (active) and 57.3 µM (active) in [11]; “inactive and 57.3 µM (active)” in experiment [12].

Regarding `Nc1cc(Cl)c(N)c(Cl)c1`, the Potency entry in [1], in [2], in experiment [3], in experiment [4], in experiment [5] and in experiment [6] was “inactive” throughout. The Potency entry in [7], in experiment [8], in experiment [9], in experiment [10], in [14] and in experiment [15] was “inactive” in each case.

For the compound `NC[C@H](O)c1ccc(O)c(O)c1`, the Potency entry in experiment [1], in experiment [2], in experiment [3], in experiment [4], in experiment [5] and in experiment [6] was “inactive” throughout. For the same compound, the Potency entry in experiment [7], in experiment [8], in experiment [9], in [10], in experiment [14] and in [15] was “inactive” each time. Moreover, the Potency is 23.7 µM (active) and 21.7 µM (active) in experiment [11]; 21.1 µM (active) and 17.2 µM (active) in experiment [12]; 24.3 µM (active) in experiment [13].

On to `C=CCCCCCCCCCC`, for which the Potency entry in experiment [1], in experiment [2], in [3], in experiment [4], in experiment [5] and in experiment [6] was “inactive” each time. In addition, the Potency result in experiment [7], in experiment [8], in [9], in experiment [10], in experiment [11] and in experiment [12] was “inactive” throughout. For the same compound, the Potency entry in experiment [14] and in experiment [15] was “inactive” in each case.

`CCOC(=O)C(C)Oc1ccc(Oc2cnc3cc(Cl)ccc3n2)cc1` (stereo unspecified): the Potency entry in experiment [1], in [2], in experiment [3], in experiment [4], in experiment [5] and in experiment [6] was “inactive” each time. Besides, the Potency entry in experiment [7], in experiment [8], in [10], in experiment [14] and in experiment [15] was “inactive” in each case. For the same compound, the Potency in experiment [11] was 40.5 µM (active); in experiment [12], “inactive and 40.5 µM (active)”; in experiment [13] it was “inactive and 45.5 µM (active)”.

On to `CC[C@]12CCCN3CCc4c(n(c5ccccc45)[C@@](O)(C(=O)OC)C1)[C@@H]32`, for which the Potency result in experiment [1], in [2], in [3], in experiment [4], in experiment [5] and in experiment [6] was “inactive” throughout. Further, the Potency entry in experiment [7], in [8], in experiment [9], in experiment [10], in experiment [11] and in experiment [12] was “inactive” each time. The Potency entry in [14], in experiment [16], in experiment [18], in [15] and in [19] was “inactive” each time. For the same compound, the compound was classed as inactive in [17].

As for `CC(=O)O[C@]1(C(C)=O)CC[C@H]2[C@@H]3C=C(Cl)C4=CC(=O)CC[C@]4(C)[C@H]3CC[C@@]21C`, the Potency entry in experiment [1], in experiment [2], in [3], in experiment [4], in experiment [5] and in experiment [6] was “inactive” in each case. Further, the Potency entry in [7], in experiment [10], in [14] and in experiment [15] was “inactive” each time. Also, the Potency in experiment [11] was 10.6 µM (active) and 27.3 µM (active); in experiment [12], 11.9 µM (active); in [13] it was 18.8 µM (active).

Consider `CC(C)[N+](C)(CCOC(=O)C1c2ccccc2Oc2ccccc21)C(C)C`, for which the Potency entry in [1], in experiment [2], in [3], in [4], in experiment [5] and in [6] was “inactive” in each case. Also, the Potency result in experiment [7], in [8], in experiment [9], in [10], in experiment [11] and in [12] was “inactive” in each case. The Potency result in experiment [13], in experiment [14] and in experiment [15] was “inactive” each time.

Source of the values: PubChem BioAssay (Tox21).
